According to ChEMBL document CHEMBL3433997, “St. Jude Leishmania screening dataset” (2016):

Assays:
Assay type in all cases: functional
[1] = biological target: Solute carrier family 2, facilitated glucose transporter member 1 (Homo sapiens) (UniProt P11166); experiment: ST_JUDE_LEISH: Cytotoxicity at 2uM final concentration against transgenic Leishmania Mexicana promastigotes LmGLUT1 that are glucose transport deficient and complemented with the human glucose transporter GLUT1. Activity is measured by DNA content using SYBR green in vitro
[2] = biological target: Hexose transporter 1 (Plasmodium falciparum) (UniProt O97467); experiment: ST_JUDE_LEISH: Cytotoxicity at 2uM final concentration against transgenic Leishmania Mexicana promastigotes LmPfHT that are glucose transport deficient and complemented with the Plasmodium falciparum hexose transporter. Activity is measured by DNA content using SYBR green in vitro
[3] = biological target: Glucose transporter (Leishmania mexicana) (UniProt O61059); experiment: ST_JUDE_LEISH: Cytotoxicity at 2uM final concentration against transgenic Leishmania Mexicana promastigotes LmGT2 that are glucose transport deficient and complemented with the L. Mexicana glucose transporter 2. Activity is measured by DNA content using SYBR green in vitro

Sequence of Solute carrier family 2, facilitated glucose transporter member 1 (Homo sapiens) (P11166 whole entry): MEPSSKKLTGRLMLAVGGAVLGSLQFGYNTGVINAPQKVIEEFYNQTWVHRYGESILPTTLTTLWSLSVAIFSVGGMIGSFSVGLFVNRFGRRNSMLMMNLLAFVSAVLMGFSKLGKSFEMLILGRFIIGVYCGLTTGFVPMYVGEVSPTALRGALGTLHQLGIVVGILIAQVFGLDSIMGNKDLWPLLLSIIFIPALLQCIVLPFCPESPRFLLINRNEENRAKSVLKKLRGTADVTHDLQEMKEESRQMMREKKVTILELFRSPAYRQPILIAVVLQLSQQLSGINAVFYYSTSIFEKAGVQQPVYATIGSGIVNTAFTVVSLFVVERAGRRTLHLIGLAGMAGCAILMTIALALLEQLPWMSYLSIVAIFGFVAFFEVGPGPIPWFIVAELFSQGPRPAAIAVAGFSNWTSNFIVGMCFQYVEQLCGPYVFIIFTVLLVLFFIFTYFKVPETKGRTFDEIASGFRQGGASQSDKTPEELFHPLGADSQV

| Compound | inhibition [1] [%] | inhibition [2] [%] | inhibition [3] [%] |
| --- | --- | --- | --- |
| O=S(=O)(NCCN1CCCC1)c1ccc(-c2ccc(CNCc3ccsc3)cc2)cc1F | 8.07 | 1.33 | -0.2 |
| O=C(/C=C/c1ccc(Cl)c(Cl)c1)NCCCCCCN1CCN(C(=O)Nc2ccc(C(F)(F)F)cc2)CC1 | 2.86 | 3.11 | 3.19 |
| Cn1c(Nc2cc(C(C)(C)C)on2)nc2cc(Nc3ccnc(Nc4cccc(CS(C)(=O)=O)c4)n3)ccc21 | 0.14 | 2.81 | -0.39 |
